Results with a measured potency or affinity are listed apart.
biological target: Endoplasmic reticulum aminopeptidase 2 (Homo sapiens) (UniProt Q6P179); assay: inhibition of ERAP2 arginine-AMC cleavage – biochemical, fluorescence plate reader, cherry-picked, set 2, selectivity assay for selective ERAP1 modulator project, dose response (AID 743320); settings: recombinant ERAP2, Arg-AMC fluorescence, 1 h; series mostly up to 11 µM; activity change, negative = inhibition: at the top concentration
Sequence (Q6P179 whole entry, looked up): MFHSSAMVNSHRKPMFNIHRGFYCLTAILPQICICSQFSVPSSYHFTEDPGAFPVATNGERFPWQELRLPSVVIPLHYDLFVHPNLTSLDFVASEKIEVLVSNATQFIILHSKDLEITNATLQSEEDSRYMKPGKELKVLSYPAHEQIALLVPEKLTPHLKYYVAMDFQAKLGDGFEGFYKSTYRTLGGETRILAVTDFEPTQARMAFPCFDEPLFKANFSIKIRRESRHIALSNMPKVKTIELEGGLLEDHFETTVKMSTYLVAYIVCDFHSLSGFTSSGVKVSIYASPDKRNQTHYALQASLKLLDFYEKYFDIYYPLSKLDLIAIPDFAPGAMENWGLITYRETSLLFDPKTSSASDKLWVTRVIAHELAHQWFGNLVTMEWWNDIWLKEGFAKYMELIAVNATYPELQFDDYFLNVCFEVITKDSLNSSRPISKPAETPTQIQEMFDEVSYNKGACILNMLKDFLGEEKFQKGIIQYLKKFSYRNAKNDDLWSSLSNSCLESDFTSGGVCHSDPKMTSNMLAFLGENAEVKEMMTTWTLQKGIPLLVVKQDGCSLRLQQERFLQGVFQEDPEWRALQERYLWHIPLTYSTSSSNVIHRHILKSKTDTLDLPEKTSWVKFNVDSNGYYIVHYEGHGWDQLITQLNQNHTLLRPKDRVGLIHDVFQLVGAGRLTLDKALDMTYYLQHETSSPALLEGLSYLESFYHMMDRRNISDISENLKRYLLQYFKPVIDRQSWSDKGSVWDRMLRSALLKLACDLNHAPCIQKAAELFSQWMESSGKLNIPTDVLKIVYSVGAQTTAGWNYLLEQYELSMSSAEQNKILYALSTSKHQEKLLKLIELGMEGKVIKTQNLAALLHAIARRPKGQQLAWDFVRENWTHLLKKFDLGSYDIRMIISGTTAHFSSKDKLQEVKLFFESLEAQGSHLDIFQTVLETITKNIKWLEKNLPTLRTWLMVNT

Activity change, negative = inhibition, inactive:
C[C@@H]1CCCCO[C@@H](CN(C)CC2CC2)[C@@H](C)CN([C@H](C)CO)C(=O)c2cc(NS(=O)(=O)c3ccc(Cl)cc3)ccc2O1 18.4%
C[C@@H]1CCCCO[C@@H](CN(C)Cc2ccc3c(c2)OCO3)[C@@H](C)CN([C@@H](C)CO)C(=O)c2cc(NS(=O)(=O)c3ccccc3)ccc2O1 12.7% [at 5.6 µM]
CCCNC(=O)C[C@H]1CC[C@@H]2[C@H](COC[C@H](O)CN2C(=O)Nc2cccc(Cl)c2)O1 19.4%
CCCN(C)C[C@@H]1OCCCC[C@@H](C)Oc2ccc(NS(=O)(=O)c3ccc(C)cc3)cc2C(=O)N([C@@H](C)CO)C[C@@H]1C 6.28% [at 5 µM]
COc1ccc(CN(C)C[C@H]2OCCCC[C@@H](C)Oc3ccc(NS(=O)(=O)c4cccs4)cc3C(=O)N([C@@H](C)CO)C[C@@H]2C)cc1 10.1%
C[C@@H]1CCCCO[C@@H](CN(C)C)[C@@H](C)CN([C@@H](C)CO)C(=O)c2cc(NS(=O)(=O)c3ccc(F)cc3)ccc2O1 5.3%
COc1ccc(S(=O)(=O)N(C)C[C@@H]2Oc3ncccc3C(=O)N([C@H](C)CO)C[C@@H]2C)cc1 11.3% [at 5.6 µM]
COCCCn1c(C(=O)N2CCOCC2)cc2c(=O)n3ccccc3nc21 370%
CCn1cc(CN2CCCC(C(=O)Nc3ccc(-c4nc5ccccc5[nH]4)cc3)C2)c(C)n1 (centres undefined) 4.78%
COc1ccc2c3c([nH]c2c1)[C@H](CO)N(Cc1cc(F)ccc1F)CC31CN(C)C1 11.2%
COc1ccc(CN(C)C[C@@H]2OCCCC[C@H](C)Oc3ccc(NS(=O)(=O)c4cccs4)cc3C(=O)N([C@@H](C)CO)C[C@@H]2C)cc1 20.4%
Cc1ccc2nc3c(cc(C(=O)NCc4ccccc4)c(=N)n3CCCn3ccnc3)c(=O)n2c1 182%
COc1ccc(NC(=O)Nc2cccc3c2O[C@H](CN(C)Cc2ccc(C(=O)O)cc2)[C@H](C)CN([C@H](C)CO)C3=O)cc1 15.1%
CCCN(C)C[C@@H]1OCCCC[C@@H](C)Oc2ccc(NS(=O)(=O)c3ccc(C)cc3)cc2C(=O)N([C@H](C)CO)C[C@@H]1C 6.04% [at 10 µM]
O=C(Nc1ccc(C(F)(F)F)cc1)N1[C@@H]2CNC[C@H]1C2c1ccc(-c2ccncc2)cc1 (some centres undefined) 1.51%
C[C@H]1CN([C@@H](C)CO)C(=O)c2cccc(NC(=O)Nc3ccc(C(F)(F)F)cc3)c2O[C@@H]1CN(C)C 2.76%
CCCN(C)C[C@@H]1OCCCC[C@@H](C)Oc2ccc(NS(=O)(=O)c3ccc(OC)cc3)cc2C(=O)N([C@H](C)CO)C[C@@H]1C 15.1% [at 8 µM]
C[C@H](CO)N1C[C@H](C)[C@H](CN(C)Cc2ccncc2)Oc2c(NC(=O)Nc3ccc(C(F)(F)F)cc3)cccc2C1=O 4.68%
C[C@H]1CN([C@@H](C)CO)C(=O)c2cccc(NC(=O)Nc3ccc4c(c3)OCO4)c2O[C@@H]1CN(C)CC1CC1 12.8%
C[C@@H]1CCCCO[C@@H](CN(C)S(C)(=O)=O)[C@@H](C)CN([C@@H](C)CO)C(=O)c2cc(NS(=O)(=O)c3ccc(Cl)cc3)ccc2O1 9.01%
COc1cc2cc(C(=O)N3CCN(Cc4ccc5c(c4)OCO5)CC3)c(=O)oc2cc1OC 139% [at 5.6 µM]
O=C(O)c1cccc(NC(=O)c2ccccc2NC(=O)c2cccc([N+](=O)[O-])c2)c1 15.7%
Cc1noc(C)c1NC(=O)Nc1ccc2c(c1)C(=O)N([C@H](C)CO)C[C@@H](C)[C@@H](CN(C)Cc1ccc(C(F)(F)F)cc1)OCCCC[C@@H](C)O2 -2.75%
Cc1cc(=O)oc2c(CN3CCN(C)CC3)c(O)c(Cl)cc12 12%
COc1ccc(S(=O)(=O)Nc2ccc3c(c2)C(=O)N([C@@H](C)CO)C[C@H](C)[C@H](CN(C)C)OCCCC[C@@H](C)O3)cc1 5.02%
C[C@@H]1CCCCO[C@@H](CN(C)Cc2ccc3c(c2)OCO3)[C@@H](C)CN([C@H](C)CO)C(=O)c2cc(NS(=O)(=O)c3cccs3)ccc2O1 1.03%
CO[C@@H]1CN(C)C(=O)c2ccc(NC(=O)Nc3cccc(Cl)c3)cc2OC[C@@H](C)NC[C@H]1C 3.9%
C[C@@H]1CCCCO[C@@H](CN(C)C(=O)CCC(F)(F)F)[C@@H](C)CN([C@@H](C)CO)C(=O)c2cc(NS(=O)(=O)c3ccc(Cl)cc3)ccc2O1 127% [at 10 µM]
CCCN(C)C[C@@H]1OCCCC[C@@H](C)Oc2ccc(NS(=O)(=O)c3c(C)noc3C)cc2C(=O)N([C@H](C)CO)C[C@@H]1C -3.16% [at 10 µM]
